Only a sample is shown.
aSyn UTR act: Activators working through SNCA 5'UTR binding (MLPCN). alpha-synuclein 5'UTR reporter, activators screen. activity score, % (tested at 7.5 µM), hits read low. actives 7.1% (n = 300,000). AID 1814; in the data active means activity score below about -60%
Numbers without * were called inactive.

SMILES	aSyn UTR act
CC(=O)Nc1ccccc1C(=O)OCc1cccc(F)c1	-85*
C=C(C=O)CC1CC(O)[C@]2(C)OC3CC4OC5C[C@]6(C)O[C@]7(C)CCC8OC9C[C@]%10(C)OC%11C(C)=CC(=O)OC%11CC%10OC9C[C@@H](C)C8OC7CC6O[C@]5(C)CC5OC5C4OC3CC2O1 (some centres undefined)	114
COc1ccc(NC2=NC(C)(C)CS2)cc1	-140*
O=C(c1ccc2c(c1)ncn2C1CCCCC1)N1CCC2(CC1)OCCO2	-171*
COc1ccc(C2NCc3ccc4c(c3-n3cccc32)OCO4)cc1O (centres undefined)	61
CCCCCn1c(=O)c(C(=O)Nc2ccccc2S(N)(=O)=O)c(O)c2ccccc21	69
COc1cc(C=C2C(=O)NC(=O)NC2=O)ccc1OS(=O)(=O)c1ccccc1[N+](=O)[O-]	-96*
CNC(=O)Oc1ccc(-c2cn3cc(C)ccc3n2)cc1	76
CCCCCCCSc1cc(OC)c(CCNC)cc1OC	121
O=c1[nH]c(=S)n(C2CC2)c(O)c1C=Nc1ccc2c(c1)OCO2	-141*
Cc1cc(NC(=O)CCl)nn1C	-94*
Cc1ccc2nc3c(cc2c1)CC1(C(=O)N(C)C(=O)N(C)C1=O)C1CCCCN31 (centres undefined)	-106*
C=C1C(=O)O[C@@H]2C[C@@H](C)[C@@H]3C4OC4C(=O)[C@@]3(C)[C@@H](O)[C@H]12 (some centres undefined)	-221*
CN1C(=O)C(=Cc2ccc(OCCN(C)c3ccccn3)cc2)C(=O)N(C)C1=O	-82*
c1ccc(-c2nc(N3CCOCC3)s[n+]2-c2ccccc2)cc1	-75*
CN1C(=O)N(C)C(=O)C2(Cc3cc([N+](=O)[O-])ccc3N(C)C2c2ccccc2)C1=O (centres undefined)	-62*
Nc1ccccc1C(=O)OCc1ccc([N+](=O)[O-])cc1	-83*
CCn1c(NN=O)nc2ccccc21	74
CCC(=NCCC1=CCCCC1)c1c(O)[nH]c(=O)[nH]c1=O	48
O=[N+]([O-])c1ccc(NC2CCCC2)c2ccncc12	58
N=C1c2ccccc2CN1NC(=O)c1ccc(F)cc1	-62*
Cc1cc([N+](=O)[O-])c2ccccc2[n+]1[O-]	127
CCc1ccc(N2C(=O)NC(=O)/C(=C/c3cccn3CCOc3ccc(C(C)CC)cc3)C2=O)cc1 (centres undefined)	-82*
Cn1ccc(NC(=O)CCl)n1	-70*
CN1CCN(c2ccc([N+](=O)[O-])c3no[n+]([O-])c23)CC1	98
SMILES	aSyn UTR act
CC[C@@]1(O)C(=O)OCc2c1cc1n(c2=O)Cc2cc3ccccc3nc2-1	116
COc1ccc(-c2nc3ccccc3c(=O)o2)cc1	-65*
COc1cc(/C=C(/C)[N+](=O)[O-])ccc1OCc1ccccc1Cl	-134*
O=c1nc(/C=C/c2ccc(Cl)cc2Cl)cc(C(F)(F)F)[nH]1	-64*
Cc1nc2ccccc2c(=O)n1-c1ccc([N+](=O)[O-])cc1	-121*
Cc1cc(C(=O)Nc2ccccc2)nn1C(C)(C)C	-112*
C#CCOc1cc(C2C3=C(COC3=O)Nc3cc4c(cc32)OCO4)ccc1OC (centres undefined)	78
CC(Cc1ccccc1)/[N+]([O-])=C\c1ccc(C(F)(F)F)cc1 (centres undefined)	-119*
C[C@]12CC[C@H]3C(CCC4(O)CC(O)CC[C@]34C=O)C1=CC[C@H]2c1ccc(=O)oc1 (some centres undefined)	82
CN(C)c1ccc(/C=C/[N+](=O)[O-])cc1	-74*
CC(C)[C@]12O[C@H]1[C@@H]1O[C@]13[C@]1(O[C@H]1C[C@H]1C4=C(CC[C@@]13C)C(=O)OC4)[C@@H]2O	124
Cc1ccc(-c2nc3ccc(Cl)cc3n2OC(=O)N(C)C)cc1	-129*
COc1cc2c(c(OC)c1OC)-c1ccc(O)c(=O)cc1C(NC(C)=O)CC2 (centres undefined)	90
Nc1ccc2c(c1)Cc1ccccc1-2	-175*
O=C(c1ccccc1)C(CN1CCCC1)c1ccccc1 (centres undefined)	-77*
Cc1ccc2nc3c(cc2c1)CC1(C(=O)N(C)C(=O)N(C)C1=O)C1COCCN31 (centres undefined)	-63*
O=c1[nH]c(=S)[nH]c(O)c1N=Nc1ccc(SC(F)F)cc1	-72*
CC12CC[C@H]3[C@@H](CCC4(O)C[C@H](O)CCC34/C=N/NC(=O)c3ccccc3[N+](=O)[O-])C1(O)CCC2C1=CC(=O)OC1 (some centres undefined)	117
Cc1ccc(-c2nc(N3CCOCC3)s[n+]2-c2ccccc2)cc1	-233*
COc1ccc(-[n+]2c(-c3ccccc3)cc(-c3ccccc3)cc2-c2ccccc2)cc1	81
CCCCCn1c(=O)c(C(=O)Nc2cnccn2)c(O)c2ccccc21	98
Cc1cc(C(=O)Nc2ccc3c(c2)OCCO3)nn1C(C)(C)C	-136*
Cc1cc(OCCN2CC2)c2ccccc2n1	-73*

Source: PubChem
